PubChem BioAssay (NCATS)
“And” between values parts separate entries of the source, which are not always exact repeats. Equal entries are not always repeated. Inconclusive results are not listed. A number with no mark means an inactive call. The call rests on the fitted dose curve; in most records, active means well fitted inhibition curve with a large enough effect in the signal ratio, with a control signal flat (not every such curve was filed as active); inconclusive means small, poorly fitted or top-dose-only effect, or effect the other way, or a change in a side signal; inactive means no such curve, though single readings can be large or run the other way; the % refers to the signal ratio. Peptide text beside a SMILES is read from it.

What follows are molecules tested against Retinoic acid receptor RXR-alpha (Homo sapiens) (UniProt P19793) (assay: qHTS assay for small molecule antagonists of retinoid X receptor alpha signaling (AID 588546)). Conditions: HEK293T RXRa-UAS-bla, beta-lactamase ratio, antagonist mode.
Sequence of Retinoic acid receptor RXR-alpha (Homo sapiens) (P19793 whole entry, looked up): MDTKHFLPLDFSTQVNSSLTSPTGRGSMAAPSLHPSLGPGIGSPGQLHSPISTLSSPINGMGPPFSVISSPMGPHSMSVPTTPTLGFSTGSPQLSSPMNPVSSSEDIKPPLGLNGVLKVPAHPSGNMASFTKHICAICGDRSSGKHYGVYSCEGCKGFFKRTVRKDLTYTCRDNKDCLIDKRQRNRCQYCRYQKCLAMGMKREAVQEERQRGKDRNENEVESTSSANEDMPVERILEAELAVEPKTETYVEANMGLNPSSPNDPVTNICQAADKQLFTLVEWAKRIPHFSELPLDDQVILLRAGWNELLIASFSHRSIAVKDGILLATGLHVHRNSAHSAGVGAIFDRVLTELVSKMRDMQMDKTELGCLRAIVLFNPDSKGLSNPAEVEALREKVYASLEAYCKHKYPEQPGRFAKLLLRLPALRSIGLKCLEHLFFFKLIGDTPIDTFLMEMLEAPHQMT
Text: NIH Chemical Genomics Center [NCGC] U.S. Environmental Protection Agency [EPA] National Institutes of Environmental Health Sciences [NIEHS] National Toxicology Program [NTP] NCGC Assay Overview The Retinoid X receptor (RXR), a nuclear hormone receptor is expressed in liver, spleen, placenta, epidermis, central nervous system. These receptors are able to form homo and heterodimers with other nuclear receptors and due to this heterodimerizing ability, RXR functions as master regulators producing diverse physiological effects. Three subtypes of RXR exist; alpha, beta and gamma. Retinoid X receptor alpha (RXR-alpha) has potential roles in metabolic signaling pathways, skin alopecia, dermal cysts, cardiac development, insulin sensitization etc. Therefore screening environmental chemicals on RXR-alpha signaling can be used for the studies focused on such therapeutic applications.
NCGC Assay Protocol Summary Using a beta-lactamase reporter-gene under control of Retinoid X receptor--alpha (RXR-alpha) response element, a cell-based assay [GeneBLAzer (RXR-alpha -UAS-bla assay developed by Invitrogen] was used to measure RXR-alpha ligands signaling. GeneBLAzer RXR-alpha -UAS-bla HEK293T cells were used with assay medium containing 2% charcoal-stripped FBS. The assay was performed in clear bottom black Greiner 1536-well plates. Library compounds were measured for their ability to inhibit the reporter gene activity. Compounds were screened in a titration series in 1536-well format. The fluorescence intensity (405 nm excitation, 460/530 nm emission) was measured using an EnVision plate reader. Data was normalized relative to 9-cis-retinoic acid control (500 nM, 100%), and DMSO only wells (basal, 0%). Concentration-response titration points for each compound were fitted to the Hill equation yielding concentrations of half-maximal inhibition (IC50) and maximal response (efficacy) values. qHTS protocol for RXR-alpha beta-lactamase assay in antagonist mode [Step] [Parameter] [Value] [Description] 1. Reagent; 5 uL; 2500 cells/well 2. Incubation; 37 C for 4 hrs 3. Compounds; 23 nL; 0.59 nM to 92 uM 4. Controls (DMSO); 23 nL 5. Agonist (Stimulator); 1uL; 9-cis-retinoic acid at 500 nM and 100 nM final concentrations 6. Incubation; 37 C for 18 hrs 7. Detection reagent; 1 uL of CCF4-dye 8. Incubation; RT for 2 hrs 9. Detection; Fluorescence; Envision plate reader
On the % scale 0 is the no-effect control and ±100 the full control effect.

| Structure (SMILES) | max response |
| --- | --- |
| COc1c2occc2cc2ccc(=O)oc12 | 1.26% and 12.5% |
| c1ccc2[nH]c(-c3cscn3)nc2c1 | 14% and 3.02% |
| Nc1nc(Cl)nc2c1ncn2[C@H]1C[C@H](O)[C@@H](CO)O1 | -2.35% |
| Cc1cc(O)c2c(c1)C(=O)c1cc(O)cc(O)c1C2=O | -11.8% |
| CCCCC(CC)COC(=O)C(C#N)=C(c1ccccc1)c1ccccc1 (stereo not given) | -7.69% |
| Nc1ccc(S(N)(=O)=O)cc1 | 9.55% |
| COC(=O)[C@H](Cc1ccccc1)NC(=O)[C@@H](N)CC(=O)O (H-Asp-Phe-OMe) | 1.69% and -7.67% |
| COc1cc(OC)c(C(=O)CCCN2CCCC2)c(OC)c1 | -23.6% |
| CC1(C)NC(=O)N(c2ccc([N+](=O)[O-])c(C(F)(F)F)c2)C1=O | 1.48% |
| CCc1nc(N)nc(N)c1-c1ccc(Cl)cc1 | -13% |
| CCCc1cc(=O)[nH]c(=S)[nH]1 | 3.88% and 3.79% |
| CNC[C@H](O)c1ccc(O)c(O)c1 | -4.11% |
| CS(=O)(=O)OCCCCOS(C)(=O)=O | 8.02% and 2.56% |
| CN(C)c1ccc2nc3ccc(=[N+](C)C)cc-3sc2c1 | -3.23% |
| Cc1ccc(C)c(OCCCC(C)(C)C(=O)O)c1 | 1.18% and -8.41% |
